Rows were chosen to be rich in hits. Some 12% of all compounds tested hit in one or more screens of this group.
JMJD2A Tudor – JMJD2A Tudor domain (human) inhibition; O75164; AlphaScreen JMJD2A-Tudor / H3K4me3 peptide binding; Potency, µM (doses to about 114 µM), for inactives: at the highest dose activity change, negative = inhibition, actives largely listed as inhibitors; hit rate 4.4% among 390,000; note: % is set by controls: 0 for no effect and ±100 for the full control effect; nearly all actives have a fitted effect of over 50% in size
G9a inh – blocks human histone lysine methyltransferase G9a. G9a H3K9 monomethylation, AlphaScreen, 2 h. hit rate 8.8% among 350,000. Potency, µM (doses to about 102 µM), without a hit: at the highest dose activity, negative = inhibition, usual class: inhibitors. Q96KQ7; note: % is set by controls: 0 for no effect and ±100 for the full control effect; nearly all actives have a fitted effect of over 75% in size
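Quantitative HTS format: methyltransferase activity on a biotin-tagged H3K9 peptide is measured by AlphaScreen, using a rabbit anti-monomethyl-H3K9 antibody with streptavidin donor and anti-IgG acceptor beads. Final levels are 20 nM enzyme, 500 nM peptide, 20 uM SAM; 2 h RT.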
PLK1 PBD inh – PLK1 (human) polo-box domain binding inhibition; Plk1 PBD binding of FITC phosphopeptide, fluorescence polarization; hit rate 2.8% among 360,000; Potency, µM, for inactives: max response, negative = inhibition, hits mostly inhibitors; P53350; note: series mostly up to about 57 µM; % is set by controls: 0 for no effect and ±100 for the full control effect; nearly all actives have a fitted effect of over 65% in size
Sfp PPTase inh – Sfp phosphopantetheinyl transferase inhibition; Potency, µM, for the others: largest response in the series, negative = inhibition, usual class: inhibitors; hit rate 3.5% among 310,000; Biochemical Sfp PPTase activity, qHTS; Q9F4F7;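 note: the enzyme is Sfp with the accession as filed and its product quenches rhodamine fluorescence; 0% = enzyme reaction without inhibitor and -100% = no enzyme wells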
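Reaction rates are the 30-min fluorescence difference (ex 525, em 598 nm) in wells containing 15 nM Sfp, 5 uM rhodamine-CoA and 12.5 uM BHQ-2-YbbR at pH 7.6 with 10 mM MgCl2.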
HP1b chromo inh – HP1-beta chromodomain-methylated histone interaction inhibition | P83916 | AlphaScreen HP1-beta / biotin-H3K9me3 peptide binding | Potency, µM (series often up to 114 µM), for inactives: at the top dose activity change, negative = inhibition, actives largely listed as inhibitors | hit rate 0.56% among 390,000; note: nearly all actives have a fitted effect of over 70% in size
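AlphaScreen: HP1-beta (50 nM) preformed 30 min with biotin-H3(1-18)K9me3 peptide (50 nM) in PBS pH 7.4, 0.01% Tween-20. Compound added for 30 min at RT, then streptavidin donor/nickel chelate acceptor beads (10 ug/mL) for 30 min.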
BAZ2B block – blocks human BAZ2B | Potency, µM (series often up to 114 µM), without a hit: at the top dose activity change, negative = inhibition, usual class: inhibitors | AlphaScreen BAZ2B-H3K14Ac peptide displacement | hit rate 4.4% among 360,000 | AID 504333; note: % is set by controls: 0 for no effect and ±100 for the full control effect; nearly all actives have a fitted effect of over 60% in size
Target sequence (Q9UIF8 whole entry, looked up): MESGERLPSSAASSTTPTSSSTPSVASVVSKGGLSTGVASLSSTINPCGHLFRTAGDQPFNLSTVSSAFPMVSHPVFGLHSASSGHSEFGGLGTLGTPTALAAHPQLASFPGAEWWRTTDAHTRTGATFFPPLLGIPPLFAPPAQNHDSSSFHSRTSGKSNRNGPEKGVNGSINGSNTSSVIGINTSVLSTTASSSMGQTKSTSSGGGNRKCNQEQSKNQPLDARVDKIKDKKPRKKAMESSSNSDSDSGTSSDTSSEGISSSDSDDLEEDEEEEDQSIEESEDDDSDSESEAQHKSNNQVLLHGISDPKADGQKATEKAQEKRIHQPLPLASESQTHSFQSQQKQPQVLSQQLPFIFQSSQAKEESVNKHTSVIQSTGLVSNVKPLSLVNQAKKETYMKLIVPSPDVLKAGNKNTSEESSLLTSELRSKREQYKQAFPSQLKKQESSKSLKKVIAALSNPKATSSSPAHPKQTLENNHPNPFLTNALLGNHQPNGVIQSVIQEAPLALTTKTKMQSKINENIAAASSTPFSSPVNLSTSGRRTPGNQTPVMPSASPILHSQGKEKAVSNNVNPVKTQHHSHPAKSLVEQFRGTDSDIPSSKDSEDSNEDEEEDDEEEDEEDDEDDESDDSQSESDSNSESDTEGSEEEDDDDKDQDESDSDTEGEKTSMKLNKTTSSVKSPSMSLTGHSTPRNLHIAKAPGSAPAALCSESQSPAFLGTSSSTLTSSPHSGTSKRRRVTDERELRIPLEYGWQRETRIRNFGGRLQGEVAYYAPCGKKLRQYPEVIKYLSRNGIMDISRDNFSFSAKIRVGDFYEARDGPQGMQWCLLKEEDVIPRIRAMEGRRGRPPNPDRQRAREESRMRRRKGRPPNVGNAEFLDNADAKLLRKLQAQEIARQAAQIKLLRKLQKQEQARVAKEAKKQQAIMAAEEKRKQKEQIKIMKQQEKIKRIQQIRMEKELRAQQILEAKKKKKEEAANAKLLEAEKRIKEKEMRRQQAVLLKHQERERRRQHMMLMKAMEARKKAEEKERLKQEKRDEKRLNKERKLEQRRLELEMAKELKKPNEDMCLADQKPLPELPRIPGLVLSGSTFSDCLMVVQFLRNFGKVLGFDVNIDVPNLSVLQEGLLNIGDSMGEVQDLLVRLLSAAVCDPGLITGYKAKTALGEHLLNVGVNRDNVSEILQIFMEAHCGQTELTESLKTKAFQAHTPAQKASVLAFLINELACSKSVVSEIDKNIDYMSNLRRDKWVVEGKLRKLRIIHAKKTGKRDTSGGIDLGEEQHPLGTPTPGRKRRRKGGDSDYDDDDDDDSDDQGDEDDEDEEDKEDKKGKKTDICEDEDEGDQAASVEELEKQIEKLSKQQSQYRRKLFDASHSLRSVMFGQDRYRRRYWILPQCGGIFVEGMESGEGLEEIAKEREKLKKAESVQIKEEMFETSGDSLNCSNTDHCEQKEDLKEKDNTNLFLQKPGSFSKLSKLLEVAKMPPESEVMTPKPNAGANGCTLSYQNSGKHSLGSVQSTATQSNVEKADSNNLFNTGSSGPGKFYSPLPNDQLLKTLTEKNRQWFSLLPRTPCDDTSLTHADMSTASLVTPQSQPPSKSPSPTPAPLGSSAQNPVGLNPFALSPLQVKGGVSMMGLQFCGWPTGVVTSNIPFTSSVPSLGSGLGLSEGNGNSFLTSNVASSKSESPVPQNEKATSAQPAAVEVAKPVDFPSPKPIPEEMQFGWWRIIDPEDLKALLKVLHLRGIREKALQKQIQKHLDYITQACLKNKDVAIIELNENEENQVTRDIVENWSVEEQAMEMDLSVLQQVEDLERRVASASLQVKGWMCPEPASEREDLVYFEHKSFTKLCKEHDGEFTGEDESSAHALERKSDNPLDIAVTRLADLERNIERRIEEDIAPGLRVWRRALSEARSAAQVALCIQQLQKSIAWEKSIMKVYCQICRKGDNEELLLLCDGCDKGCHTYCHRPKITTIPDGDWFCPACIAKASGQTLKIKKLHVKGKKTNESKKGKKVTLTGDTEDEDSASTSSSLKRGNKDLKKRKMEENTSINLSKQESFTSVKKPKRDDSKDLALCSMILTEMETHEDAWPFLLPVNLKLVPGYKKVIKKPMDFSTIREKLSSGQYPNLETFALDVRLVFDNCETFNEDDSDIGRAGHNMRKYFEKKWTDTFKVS
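BAZ2B 50 nM plus b-H3(5-23)K14Ac 50 nM, PBS pH 7.4/0.01% Tween-20, 30 min RT; compound added (max 110 uM), 30 min RT; streptavidin donor/Ni-chelate acceptor beads 10 ug/mL final, 20 min dark; AlphaScreen read.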
* marks the source's active call; other numbers are inactive results; [ ] = dose if it differs, or a comment. Calls come from the whole dose curve; as a rule, active = well fitted curve in the direction sought with a large enough effect; inconclusive = small, poorly fitted or top-dose-only effect, or another doubt; inactive = no such curve, though single readings can be large; an effect the other way counts as inactive or inconclusive. Potency is the fitted concentration of half-maximal effect.

What do the screens show for `CN(C)c1ccc(C(=S)N2CCN(c3ccc([N+](=O)[O-])cc3)CC2)cc1`?
JMJD2A Tudor: inconclusive; G9a inh: 2.24µM*; PLK1 PBD inh: 10.6µM*; Sfp PPTase inh: 3.55µM*; HP1b chromo inh: inconclusive; BAZ2B block: 6.9%

Results for O=c1oc2cc([N+](=O)[O-])ccc2nc1/C=C(\O)c1cccc(Br)c1 ?
JMJD2A Tudor: inconclusive; G9a inh: 20µM*; PLK1 PBD inh: -11.3%; Sfp PPTase inh: 5.2%; HP1b chromo inh: 14.1%; BAZ2B block: inconclusive

Results for CCOc1cccc(NC(=O)C2CC(=O)N(CC)C(=Nc3ccc(F)cc3)S2)c1 (centres undefined) ?
JMJD2A Tudor: 5.9%; G9a inh: -7.6%[59 µM]; HP1b chromo inh: 49.8%; BAZ2B block: -2.0%

What do the screens show for `CC1=C(C(=O)N2CCOCC2)C(c2c(C)cc(C)cc2C)NC(=S)N1` (centres undefined)?
JMJD2A Tudor: -11.9%; G9a inh: -43.6%; PLK1 PBD inh: -17.3%; Sfp PPTase inh: -2.9%; HP1b chromo inh: 31.2%; BAZ2B block: -0.8%

Results for COc1ccc(C(=O)N(Cc2ccccc2)Cc2cccs2)c(O)c1 ?
JMJD2A Tudor: -34.0%

How did CC(C)Oc1ccc(C(=O)CCN2CCOCC2)cc1 do in these assays?
JMJD2A Tudor: 2.7%; PLK1 PBD inh: inconclusive; HP1b chromo inh: 55.8%

What do the screens show for `CCOc1cc(C=NN=C2c3ccccc3-c3ccccc32)ccc1O`?
JMJD2A Tudor: 25.1µM*; PLK1 PBD inh: 2.4%; HP1b chromo inh: 50.1µM*

What do the screens show for `O=C(COC(=O)c1ccc(Br)o1)Nc1cccc(S(=O)(=O)N2CCOCC2)c1`?
JMJD2A Tudor: -13.8%; PLK1 PBD inh: -1.5%; HP1b chromo inh: 15.5%

How did Cc1ccc(-n2c(=S)[nH]c3[nH]ncc3c2=O)cc1 do in these assays?
JMJD2A Tudor: -29.9%; G9a inh: 35.5µM*; PLK1 PBD inh: inconclusive; Sfp PPTase inh: -24.6%; HP1b chromo inh: 42.3%; BAZ2B block: inconclusive

How did Oc1ccc2ccccc2c1CNn1cnnc1 do in these assays?
JMJD2A Tudor: -18.8%; G9a inh: 11.2µM*; PLK1 PBD inh: -14.8%; Sfp PPTase inh: -3.2%; HP1b chromo inh: 25.4%; BAZ2B block: 0.1%

What do the screens show for `O=C(NCCCn1ccnc1)/C(=C/c1ccccc1)NC(=O)c1ccccc1`?
JMJD2A Tudor: 44.7µM*; G9a inh: -14.0%[12.7 µM]; PLK1 PBD inh: 23.8µM*; Sfp PPTase inh: 0.7%; HP1b chromo inh: 6.0%; BAZ2B block: inconclusive

What do the screens show for `O=C(NCc1ccncc1)c1ccc(Oc2ccccc2)cc1`?
JMJD2A Tudor: 12.6µM*; G9a inh: 14.9%; PLK1 PBD inh: 10.6µM*; Sfp PPTase inh: -6.0%; HP1b chromo inh: 0.9%; BAZ2B block: -13.8%

What do the screens show for `O=C(O)c1cc(N/N=C/c2ccc(-c3ccc(F)cc3)o2)ccc1Cl`?
JMJD2A Tudor: -18.0%; G9a inh: 50.1µM*; PLK1 PBD inh: inconclusive; Sfp PPTase inh: -10.5%; HP1b chromo inh: -9.6%; BAZ2B block: inconclusive

Results for Cc1ccc(NC(=O)CSc2nnc(-c3cccnc3)o2)c(C)c1 ?
JMJD2A Tudor: -13.5%; G9a inh: 44.7µM*; PLK1 PBD inh: inconclusive; HP1b chromo inh: 32.6%; BAZ2B block: 2.9%

What do the screens show for `CCn1c(=O)n(CC)c2cc(N3CCCC3)c(NC(=O)Nc3cc(C)cc(C)c3)cc21`?
JMJD2A Tudor: -10.0%; G9a inh: 3.0%[59 µM]; HP1b chromo inh: 43.2%; BAZ2B block: -5.0%

How did CNC(=O)/C(C#N)=C/c1c(N(Cc2ccccc2)Cc2ccccc2)nc2c(C)cccn2c1=O do in these assays?
JMJD2A Tudor: inconclusive; G9a inh: 79.4µM*; PLK1 PBD inh: -28.7%; Sfp PPTase inh: inconclusive; HP1b chromo inh: -21.9%; BAZ2B block: inconclusive

Results for O=C(Nc1nc(COc2ccccc2)cs1)C12CC3CC(CC(C3)C1)C2 ?
JMJD2A Tudor: 14.8%; G9a inh: 44.7µM*; PLK1 PBD inh: -5.0%; Sfp PPTase inh: 28.5%; HP1b chromo inh: 108.0%; BAZ2B block: -2.6%

Results for O=C(CNC(=O)c1ccc(Br)o1)Nc1cccc(S(=O)(=O)N2CCOCC2)c1 ?
JMJD2A Tudor: -22.8%; G9a inh: 50.1µM*; PLK1 PBD inh: -9.9%; HP1b chromo inh: -3.1%; BAZ2B block: -1.1%

Results for Cc1ccc(S(=O)(=O)N2CCN(C(=O)CCn3cncn3)CC2)cc1C ?
JMJD2A Tudor: 5.3%; G9a inh: -0.2%; PLK1 PBD inh: 4.0%; Sfp PPTase inh: 16.7%; HP1b chromo inh: 21.2%; BAZ2B block: -1.7%

Results for COc1ccccc1OCC(=O)Nc1ccncc1 ?
JMJD2A Tudor: -4.3%; G9a inh: 16.3%; PLK1 PBD inh: 0.1%; Sfp PPTase inh: 15.9%; HP1b chromo inh: 43.1%; BAZ2B block: -2.9%

Results for C=CCc1ccccc1OCC(O)CN1CCN(c2ccc(C)cc2)CC1 (centres undefined) ?
JMJD2A Tudor: 3.55µM*; G9a inh: 12.6µM*; PLK1 PBD inh: -3.0%; Sfp PPTase inh: inconclusive; HP1b chromo inh: inconclusive; BAZ2B block: 28.2µM*

How did C/C(=N/NS(=O)(=O)c1ccc(Cl)cc1)c1ccncc1 do in these assays?
JMJD2A Tudor: 5.3%; PLK1 PBD inh: inconclusive; Sfp PPTase inh: -9.4%; HP1b chromo inh: 30.2%; BAZ2B block: -12.1%

What do the screens show for `Cc1ccc2nsnc2c1S(=O)(=O)Nc1cccc2cccnc12`?
JMJD2A Tudor: inconclusive; Sfp PPTase inh: 0.3%

How did COc1ccc(S(=O)(=O)NCC2CCC(C(=O)NCc3ccco3)CC2)cc1 (centres undefined) do in these assays?
JMJD2A Tudor: -22.6%[11.4 µM]; G9a inh: -3.5%; PLK1 PBD inh: 10.6µM*; Sfp PPTase inh: 23.8%; HP1b chromo inh: -17.4%; BAZ2B block: 5.8%

What do the screens show for `C[C@@]12CCC(=O)C=C1C=CC1C2CC[C@]2(C)C1CC[C@@]21CCC(=O)O1` (some centres undefined)?
G9a inh: -41.5%[2.33 µM]; Sfp PPTase inh: -11.8%

Results for CCc1ccc(NC(=O)Cn2c(=O)n(-c3ccc(OC)cc3)c(=O)c3ccc(C(=O)NCc4ccc(C)cc4)cc32)cc1 ?
JMJD2A Tudor: -3.7%; G9a inh: 17.2%[59 µM]; HP1b chromo inh: 60.1%

What do the screens show for `COc1ccc(NC(=O)Cn2nc(C)c3nn(-c4ccc(Cl)cc4)c(C)c3c2=O)cc1`?
JMJD2A Tudor: -0.3%; G9a inh: 6.1%[59 µM]; HP1b chromo inh: 29.9%[57 µM]; BAZ2B block: 2.3%
